{
  "source": "PubChem BioAssay (Tox21)",
  "note": "“And” between values parts separate entries of the source, which are not always exact repeats. Equal entries are not always repeated. Results filed as inconclusive are left out. A call without a number means that no potency is given here. The source made the active and inactive calls. Calls come from the whole dose curve; as a rule, active = well fitted inhibition curve with a large enough effect in the repeat runs; inconclusive = weak or mixed curves; inactive = no such curve, though single readings can be large or run the other way. Potency is the fitted concentration of half-maximal effect.",
  "data": [
    {"assay": "qHTS assay to identify small molecule antagonists of the thyroid receptor (TR) signaling pathway (AID 743065); note: nearly all actives have a fitted effect of over 55% in size", "conditions": "GH3.TRE-Luc, T3-stimulated luciferase inhibition, 23.5 h; series mostly up to 70.3 µM", "from_the_text": "U.S. Tox21 Program National Center for Advancing Translational Sciences [NCATS] NIH Chemical Genomics Center [NCGC] U.S. Environmental Protection Agency [EPA] National Institutes of Environmental Health Sciences [NIEHS] National Toxicology Program [NTP] U.S. Food and Drug Administration [FDA] Tox21 Assay Overview: Thyroid receptor (TR), a nuclear hormone receptor, plays an important role in development, proliferation, differentiation, metabolism, brain function, and cardiovascular system. […] To profile the Tox21 10K compound library in TR signaling, a cell-based GH3-TRE-Luc assay (GH3.TRE-Luc cell line, developed by the laboratory of Dr. Albertinka J. Murk, Wageningen University) was used to measure the inhibition of TR. GH3 (rat pituitary tumor) cells stably expressing a TR activity sensor consisting of two TR response elements and a luciferase reporter gene.\nTox21 Assay Protocol Summary: GH3.TRE-Luc cells were dispensed at 1500 cells/4 uL/well into 1536-well white solid bottom plates using a Multidrop Combi dispenser (Thermo Fisher Scientific Inc., Waltham, MA). After the assay plates were incubated at 37 C for 4 hours, 23 nL of library compound or DMSO controls was transferred to the assay plates by a pintool station (Kalypsys, San Diego, CA), followed by addition of 1 ul of T3 (1 nM, final concentration in the wells) to stimulate TR transactivation. The assay plates were incubated at 37 C for 23.5 h, and then 1 uL of CellTiter-Fluor reagent (Promega, Madision, WI) of measuring cytotoxicity was added to each well using a Bioraptr Flying Reagent Dispenser (FRD) workstation (Beckman Coulter, Indianapolis, IN, USA). The plates were incubated at 37 C and 5% CO2 for additional 30 min, and fluorescence intensity was measured by a ViewLux plate reader (PerkinElmer, Shelton, CT). For measuring luciferase reporter gene activity, 4 uL of ONE-Glo Luciferase Assay reagent (Promega) was added to each well using a Bioraptr FRD (Beckman Coulter), followed by 30 min incubation at room temperature. The luminescence intensity of plates was recorded by a ViewLux plate reader (PerkinElmer, Shelton, CT).", "values": [
      {"smiles": "CCC[C@H](N[C@@H](C)C(=O)N1[C@H](C(=O)O)C[C@@H]2CCCC[C@@H]21)C(=O)OCC", "Potency": "inactive"},
      {"smiles": "CCn1cc(C(=O)O)c(=O)c2cc(F)c(N3CCNC(C)C3)c(F)c21", "note": "(stereo not given)", "Potency": "inactive"},
      {"smiles": "Nc1ccc2cc3ccccc3cc2c1", "Potency": "inactive"},
      {"smiles": "C/C=C/c1ccc(OCC)c(O)c1", "Potency": "inactive"},
      {"smiles": "CC[C@@H](N)CO", "Potency": "inactive"},
      {"smiles": "CCCC(=O)c1ccccc1", "Potency": "inactive"},
      {"smiles": "c1ccc2cc3c(ccc4ccccc43)cc2c1", "Potency": "inactive"},
      {"smiles": "CC(C)CCOC(=O)c1ccc(N(C)C)cc1", "Potency": "inactive"},
      {"smiles": "c1ccc2c(c1)CCCC2C1=NCCN1", "note": "(stereo not given)", "Potency": "inactive"},
      {"smiles": "CC1COc2c(N3CCN(C)CC3)c(F)cc3c(=O)c(C(=O)O)cn1c23", "note": "(stereo not given)", "Potency": "inactive"},
      {"smiles": "CN(C)c1ccc(C(=C2C=CC(=[N+](C)C)C=C2)c2ccccc2)cc1", "Potency": "6.68 µM (active) and 48.6 nM (active)"},
      {"smiles": "O=C(O)CCc1ccccc1", "Potency": "inactive"},
      {"smiles": "c1cc(C(c2ccc(OCC3CO3)cc2)C(c2ccc(OCC3CO3)cc2)c2ccc(OCC3CO3)cc2)ccc1OCC1CO1", "note": "(stereo not given)", "Potency": "20.1 µM (active) and 21.7 µM (active)"},
      {"smiles": "CC(=O)OCCOCCOCCOC(C)=O", "Potency": "inactive"},
      {"smiles": "COc1nc(C)nc(Cl)c1NC1=NCCN1", "Potency": "inactive"},
      {"smiles": "O=C(Oc1ccccc1)c1ccccc1O", "Potency": "inactive"},
      {"smiles": "CCC(CO)(CO)COCC(CC)(CO)CO", "Potency": "inactive"},
      {"smiles": "O=c1n(CC2CO2)c(=O)n(CC2CO2)c(=O)n1CC1CO1", "note": "(stereo not given)", "Potency": "6.68 µM (active) and 8.58 µM (active) and 4.33 µM (active)"},
      {"smiles": "CCOc1ccc2c(c1)C(C)=CC(C)(C)N2", "Potency": "33.5 µM (active)"},
      {"smiles": "Cc1cc(C(C)(C)C)c(O)c(C(C)(C)C)c1", "Potency": "inactive"},
      {"smiles": "COC(=O)c1cccc(C(=O)OC)c1", "Potency": "inactive"},
      {"smiles": "CCCCN(CCO)CCCC", "Potency": "inactive"},
      {"smiles": "O=C(O)CP(=O)(O)O", "Potency": "inactive"},
      {"smiles": "C[N+]1([O-])CCOCC1", "Potency": "inactive"},
      {"smiles": "CC1=CC(=O)c2ccccc2C1=O", "Potency": "21.1 µM (active) and 13.7 µM (active)"},
      {"smiles": "COC(=O)/C=C/c1ccccc1", "Potency": "inactive"},
      {"smiles": "CCN1CCCC1CNC(=O)c1cc(S(=O)(=O)CC)c(N)cc1OC", "note": "(stereo not given)", "Potency": "inactive"},
      {"smiles": "CC(=O)N[C@@H](CS)C(=O)O", "Potency": "inactive"},
      {"smiles": "CC[C@H]1CN2CCc3cc(OC)c(OC)cc3[C@@H]2C[C@@H]1C[C@H]1NCCc2cc(OC)c(OC)cc21", "Potency": "37.6 nM (active) and 38.7 nM (active)"},
      {"smiles": "O=S(=O)(O)c1ccc2nc(-c3ccccc3)[nH]c2c1", "Potency": "inactive"},
      {"smiles": "Oc1c(Cl)cc(Cl)cc1Sc1cc(Cl)cc(Cl)c1O", "Potency": "8.63 µM (active) [middle of 4 runs]"},
      {"smiles": "CN1C(=O)c2ccc([N+](=O)[O-])cc2C1=O", "Potency": "inactive"},
      {"smiles": "COC(=O)[C@H]1[C@H]2C[C@@H]3c4[nH]c5cc(OC)ccc5c4CCN3C[C@H]2C[C@@H](OC(=O)c2cc(OC)c(OC)c(OC)c2)[C@@H]1OC", "Potency": "11.9 µM (active) and 21.6 µM (active) and 39.7 µM (active)"},
      {"smiles": "CCCCOCCOC(=O)c1ccccc1C(=O)OCCOCCCC", "Potency": "30 µM (active)"},
      {"smiles": "CCCCCCC(O)CCCCCCCCCCC(=O)O", "note": "(stereo not given)", "Potency": "inactive"},
      {"smiles": "CCCCC/C=C/CC1CC(=O)OC1=O", "note": "(stereo not given)", "Potency": "inactive"},
      {"smiles": "CCCCCCCCCCCC[N+](C)(C)C", "Potency": "9.66 µM (active) and 6.86 µM (active) and 7.7 µM (active)"},
      {"smiles": "O=C1Nc2ccccc2C1(c1ccc(O)cc1)c1ccc(O)cc1", "Potency": "54.5 µM (active)"},
      {"smiles": "CC(C)(C)c1cc(C(C)(C)C)c(O)c(C(C)(C)C)c1", "Potency": "27.3 µM (active)"},
      {"smiles": "O=C(OCc1ccccc1)c1ccc(O)cc1", "Potency": "inactive"}
    ]}
  ]
}
